Measured values: PubChem BioAssay (NCATS)
Where “and” joins values, the source holds several entries; their conditions need not be identical. Equal entries are not always repeated. Records with an inconclusive call do not appear. Calls of active or inactive are those of the source. Unless noted, the call rests on the fitted dose curve; in most records, active means well fitted curve in the direction sought with a large enough effect; inconclusive means small, poorly fitted or top-dose-only effect, or another doubt; inactive means no such curve, though single readings can be large; an effect the other way counts as inactive or inconclusive.

Tests used:
[1] = biological target: Voltage-gated inwardly rectifying potassium channel KCNH2 (Homo sapiens) (UniProt Q12809); assay: qHTS Assay for Small Molecule Inhibitors of the Human hERG Channel Activity (AID 588834);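 further: lower thallium flux fluorescence means stronger hERG block; nearly all actives have a fitted effect of over 50% in size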; further: potency means the concentration at half of the fitted maximal effect
Chain of Voltage-gated inwardly rectifying potassium channel KCNH2 (Homo sapiens) (Q12809 whole entry, looked up): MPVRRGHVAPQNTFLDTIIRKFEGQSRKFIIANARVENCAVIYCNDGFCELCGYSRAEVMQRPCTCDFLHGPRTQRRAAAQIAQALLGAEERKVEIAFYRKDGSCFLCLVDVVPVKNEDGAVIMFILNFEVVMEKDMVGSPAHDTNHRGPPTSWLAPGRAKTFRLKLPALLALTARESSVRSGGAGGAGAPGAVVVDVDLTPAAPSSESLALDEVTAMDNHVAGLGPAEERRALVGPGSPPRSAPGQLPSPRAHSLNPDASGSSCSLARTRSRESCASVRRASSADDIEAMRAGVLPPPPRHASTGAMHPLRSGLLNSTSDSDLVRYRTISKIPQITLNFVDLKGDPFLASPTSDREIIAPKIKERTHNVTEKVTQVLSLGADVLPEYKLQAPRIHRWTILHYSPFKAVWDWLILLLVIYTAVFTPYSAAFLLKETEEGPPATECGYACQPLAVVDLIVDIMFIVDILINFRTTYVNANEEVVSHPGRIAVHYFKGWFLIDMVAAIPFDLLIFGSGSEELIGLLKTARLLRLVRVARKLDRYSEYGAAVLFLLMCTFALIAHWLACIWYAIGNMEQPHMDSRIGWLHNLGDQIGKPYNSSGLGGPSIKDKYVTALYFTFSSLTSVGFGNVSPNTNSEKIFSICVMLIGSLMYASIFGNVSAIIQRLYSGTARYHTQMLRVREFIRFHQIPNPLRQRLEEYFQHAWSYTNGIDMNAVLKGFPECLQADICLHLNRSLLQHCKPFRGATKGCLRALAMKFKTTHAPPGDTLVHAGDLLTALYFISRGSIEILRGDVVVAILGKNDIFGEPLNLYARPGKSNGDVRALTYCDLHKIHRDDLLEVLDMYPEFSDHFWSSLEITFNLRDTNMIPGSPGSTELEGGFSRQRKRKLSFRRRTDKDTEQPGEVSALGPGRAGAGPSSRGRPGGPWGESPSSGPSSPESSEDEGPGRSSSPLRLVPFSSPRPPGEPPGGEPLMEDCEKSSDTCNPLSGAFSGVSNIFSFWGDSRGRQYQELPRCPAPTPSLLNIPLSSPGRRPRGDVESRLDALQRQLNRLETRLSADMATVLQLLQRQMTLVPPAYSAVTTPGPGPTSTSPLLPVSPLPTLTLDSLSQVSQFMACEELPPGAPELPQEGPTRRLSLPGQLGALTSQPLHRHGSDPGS
In short: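 hERG-BacMam U2OS, 2000 cells/well; 0.7X FluxOR loading 1 hr RT dark; cpd ~10 min 37 °C; stim buffer; FDSS fluorescence 2 min @ 1 s; AC50 Hill fit.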

[2] = biological target: Luciferin 4-monooxygenase (Photinus pyralis) (UniProt P08659); assay: Biochemical firefly luciferase enzyme assay for NPC (AID 624030); further: nearly all actives have a fitted effect of over 70% in size; further: potency means the concentration at half of the fitted maximal effect
Chain of Luciferin 4-monooxygenase (Photinus pyralis) (P08659 whole entry, looked up): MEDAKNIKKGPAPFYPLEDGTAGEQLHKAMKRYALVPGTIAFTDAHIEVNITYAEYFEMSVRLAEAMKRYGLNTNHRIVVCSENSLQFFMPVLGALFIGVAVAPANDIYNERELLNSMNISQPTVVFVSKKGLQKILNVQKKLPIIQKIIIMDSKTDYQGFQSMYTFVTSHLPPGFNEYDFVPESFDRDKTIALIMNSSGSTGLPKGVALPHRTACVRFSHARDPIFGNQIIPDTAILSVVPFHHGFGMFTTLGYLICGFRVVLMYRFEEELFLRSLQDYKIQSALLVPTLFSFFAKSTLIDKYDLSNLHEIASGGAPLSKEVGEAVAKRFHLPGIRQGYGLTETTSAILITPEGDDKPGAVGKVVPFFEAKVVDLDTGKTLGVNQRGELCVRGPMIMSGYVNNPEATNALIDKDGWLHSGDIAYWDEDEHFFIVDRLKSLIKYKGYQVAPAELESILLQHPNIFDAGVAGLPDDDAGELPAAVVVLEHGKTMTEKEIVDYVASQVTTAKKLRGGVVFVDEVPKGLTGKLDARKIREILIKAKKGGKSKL
In short: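 Direct inhibition of firefly luciferase enzyme (10 nM final, 50 mM Tris Acetate) assessed by luminescence within 5 minutes. Percent activity scaled between DMSO and PTC124 positive control, with concentration-effect curves classified by fit quality and response.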

[3] = S16 Schwann cell viability assay (CellTiter-Glo assay) (AID 624031);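 further: native untransfected S16 rat Schwann cells; cellular ATP luminescence as a viability measure; plate controls were DMSO-treated cells for no effect and cell-free wells for full effect; nearly all actives have a fitted effect of over 70% in size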
In short: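 Parental S16 cells, 24 h compound, 37 °C. ATP-luminescence viability; DMSO = 0% activity, empty wells as reference; curves classified by fit quality and efficacy.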

[4] = S16 Schwann cell PMP22 intronic element firefly luciferase assay (AID 624032);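 further: plate controls were DMSO for no effect and PTC124 positive control mean for full effect; nearly all actives have a fitted effect of over 30% in size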
In short: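 Luciferase reporter of PMP22 intronic-element expression in stably transfected S16 rat Schwann cells, read by ONE-Glo luminescence after 24 h compound exposure at 37 C. Activity scaled between DMSO (0%) and positive-control PTC124; concentration-effect curves quality-classified.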

[5] = S16 Schwann cell PMP22 intronic element beta-lactamase assay (AID 624044; calls by dose curve; further: nearly all actives have a fitted effect of over 15% in size; further: potency means the concentration at half of the fitted maximal effect;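 on ratio activity, negative = inhibition: 0% = DMSO and -100% = potassium clavulanate positive control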); conditions: S16 rat Schwann cells, PMP22 element beta-lactamase FRET, 24 h; ratio activity, negative = inhibition: at 38.3 µM (top of the series) unless noted
In short: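 Rat S16 Schwann cells with beta-Lac driven by a PMP22 intronic element, compound-treated 24 h at 37 °C. LiveBLAzer FRET B/G read: 460 nm normalized to potassium clavulanate vs DMSO; 535 nm FRET as viability; concentration-effect curves classified.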

[6] = qHTS assay for small molecule agonists of the antioxidant response element (ARE) signaling pathway (AID 651741; active means well fitted activation curve with a large enough effect in the signal ratio; the % refers to the signal ratio; further: potency means the concentration at half of the fitted maximal effect; on activation: % of control where 0% means no effect)
In short: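 Seeding 2,000 ARE-bla HepG2 cells per well preceded a 5 h incubation at 37 C/5% CO2 and a 16 h compound exposure at 37 C. Beta-lactamase reporter activity was then quantified by fluorescence after 2 h with LiveBLAzer B/G FRET substrate.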

[7] = qHTS assay for small molecule activators of the nuclear factor-kappa B (NF-kB) signaling pathway (AID 651749; active means well fitted activation curve with a large enough effect in the signal ratio; the % refers to the signal ratio; further: % of control where 0% means no effect); conditions: NF-kB-bla ME-180 cells, beta-lactamase FRET ratio, 16 h; active compounds read high
In short: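 Stably transfected ME-180 line; NF-kB response element upstream of beta-lactamase. Treatment: compound or DMSO, 16 hr. Detection: fluorescent FRET substrate.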

[8] = qHTS assay for small molecule disruptors of the mitochondrial membrane potential - 1 hr assay (AID 651754; calls by dose curve; further: on the % scale 0 is the no-effect control and ±100 the full control effect; nearly all actives have a fitted effect of over 35% in size)
In short: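 HepG2 cells, attached overnight at 37C, were exposed to compound or DMSO vehicle for 1 hr at 37C, 5% CO2, then stained with Mito-MPS dye for 30 min. Red aggregate versus green monomer fluorescence reports membrane potential.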

[9] = qHTS assay for small molecule disruptors of the mitochondrial membrane potential - 5 hr assay (AID 651755; calls by dose curve; further: on the % scale 0 is the no-effect control and ±100 the full control effect; nearly all actives have a fitted effect of over 40% in size)
In short: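 HepG2, 2,000 cells/well, overnight attach; cpd or DMSO 5 hr, 37C/5% CO2; Mito-MPS 30 min 37C; fluor 490/535 + 540/590 nm.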

[10] = biological target: Tumor necrosis factor (Homo sapiens) (UniProt P01375); assay: qHTS assay to identify small molecules that stimulate Tumor Necrosis Factor-alpha (TNF-alpha) secretion (AID 651757; active means well fitted curve in the direction sought with a large enough effect in the signal ratio; the % refers to the signal ratio; further: 0% is about no effect)
Chain of Tumor necrosis factor (Homo sapiens) (P01375 whole entry, looked up): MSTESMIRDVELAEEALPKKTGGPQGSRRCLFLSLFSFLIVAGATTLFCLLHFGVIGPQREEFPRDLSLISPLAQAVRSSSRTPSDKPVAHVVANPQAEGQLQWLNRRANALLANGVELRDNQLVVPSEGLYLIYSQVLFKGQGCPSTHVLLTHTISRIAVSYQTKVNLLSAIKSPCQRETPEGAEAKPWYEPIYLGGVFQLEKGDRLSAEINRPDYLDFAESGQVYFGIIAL
In short: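 THP-1 cells were exposed to compounds for 17 hrs at 37 C, after which secreted TNF-alpha was measured by homogeneous HTRF (TR-FRET) using cryptate- and XL665-labeled anti-TNF-alpha antibodies, read after 3 hr at room temperature.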

[11] = qHTS assay for environmental chemicals that activate the Aryl hydrocarbon Receptor (AhR) signaling pathway (AID 651777); conditions: 1A2-DRE human hepatoma cells, luciferase, 24 h; activation: active compounds read high; further: % of control where 0% means no effect; nearly all actives have a fitted effect of over 15% in size
In short: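 Reporter gene assay: hepatoma cells with DRE/CYP1A2-luciferase, 24 hr compound incubation at 37 C, 5% CO2, luminescence after One-Glo (30 min, RT).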

[12] = biological target: Peroxisome proliferator-activated receptor alpha (Homo sapiens) (UniProt Q07869); assay: qHTS assay for small molecule agonists of the peroxisome proliferator-activated receptor alpha (PPARalpha) signaling pathway (AID 651778); conditions: PathHunter PPARalpha complementation, chemiluminescence, 6 h; active compounds read high; further: % of control where 0% means no effect
Chain of Peroxisome proliferator-activated receptor alpha (Homo sapiens) (Q07869 whole entry, looked up): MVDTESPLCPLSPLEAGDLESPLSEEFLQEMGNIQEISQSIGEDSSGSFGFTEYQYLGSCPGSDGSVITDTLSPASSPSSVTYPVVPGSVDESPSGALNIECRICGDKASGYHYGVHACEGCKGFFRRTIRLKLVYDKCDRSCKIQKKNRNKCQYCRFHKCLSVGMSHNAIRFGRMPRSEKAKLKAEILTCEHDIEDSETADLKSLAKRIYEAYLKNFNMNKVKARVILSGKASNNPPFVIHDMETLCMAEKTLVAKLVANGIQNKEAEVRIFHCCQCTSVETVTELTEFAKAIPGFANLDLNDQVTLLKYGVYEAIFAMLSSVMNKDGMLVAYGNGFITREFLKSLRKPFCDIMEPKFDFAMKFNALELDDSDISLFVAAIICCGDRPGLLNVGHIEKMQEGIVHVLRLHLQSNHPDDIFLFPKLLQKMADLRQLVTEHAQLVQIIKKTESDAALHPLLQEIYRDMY
In short: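 Chemiluminescence from complemented enzyme reported PPARalpha activation in cells after 6 hr of compound treatment at 37 C. The detection reagent was incubated for 60 min at room temperature, and compounds were scored as agonists.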

[13] = biological target: Nuclear receptor ROR-gamma (Homo sapiens) (UniProt P51449); assay: qHTS assay for small molecule antagonists of the retinoid-related orphan receptor gamma (ROR-gamma) signaling pathway (AID 651802); further: on the % scale 0 is the no-effect control and ±100 the full control effect; nearly all actives have a fitted effect of over 60% in size
Chain of Nuclear receptor ROR-gamma (Homo sapiens) (P51449 whole entry, looked up): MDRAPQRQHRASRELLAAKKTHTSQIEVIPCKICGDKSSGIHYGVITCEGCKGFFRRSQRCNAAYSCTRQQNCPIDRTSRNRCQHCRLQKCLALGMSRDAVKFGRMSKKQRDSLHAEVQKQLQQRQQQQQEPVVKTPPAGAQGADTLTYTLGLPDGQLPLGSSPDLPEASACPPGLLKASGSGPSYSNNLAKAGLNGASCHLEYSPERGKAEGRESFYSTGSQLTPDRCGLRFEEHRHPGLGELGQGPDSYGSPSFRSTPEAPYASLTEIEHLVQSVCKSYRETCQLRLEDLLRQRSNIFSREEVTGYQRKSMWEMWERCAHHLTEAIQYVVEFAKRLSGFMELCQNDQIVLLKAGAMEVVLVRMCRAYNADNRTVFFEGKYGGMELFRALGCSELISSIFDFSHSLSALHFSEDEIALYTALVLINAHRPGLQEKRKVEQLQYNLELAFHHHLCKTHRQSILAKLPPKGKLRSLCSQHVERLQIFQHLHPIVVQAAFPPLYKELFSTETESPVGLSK
In short: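 CHO cells carrying TET-inducible ROR-gamma and an ROR response element–luciferase reporter were exposed to compound, then induced with doxycycline. After 16hr at 37C, luminescence was read; lower signal indicates antagonism.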

[14] = qHTS assay for small molecule activators of the p53 signaling pathway (AID 651743; active means well fitted activation curve with a large enough effect in the signal ratio, not every such curve was filed as active; the % refers to the signal ratio; further: % of control where 0% means no effect); conditions: HCT-116 p53RE-bla, beta-lactamase FRET ratio, 16 h; activation: active compounds read high
In short: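 Screen for p53 pathway agonists uses stably transfected p53RE-bla HCT-116 cells, 4,000 per well, treated 16 h at 37 C with compounds in DMSO.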

[15] = qHTS assay to identify small molecules that stimulate interleukin-8 (IL-8) secretion (AID 651758; active means well fitted activation curve with a large enough effect in the signal ratio; the % refers to the signal ratio; further: 0% is about no effect)
In short: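 Secreted IL-8 measured by TR-FRET sandwich (cryptate and XL665 antibodies) from THP-1 cells exposed to compound overnight (16 hrs, 37 C).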

CC(=O)Nc1ccc(OC(=O)c2ccccc2O)cc1
active: Potency [2] 25.6 µM
inactive: Potency [1] | Potency [3] | Potency [4] | ratio activity, negative = inhibition [5] 1.52%

O=P(O)(O)O
inactive: Potency [1] | Potency [2] | Potency [3] | Potency [4] | ratio activity, negative = inhibition [5] 2.1% | Potency [6] | activation [7] -0.144% | Potency [8] | Potency [9] | Potency [10] | activation [11] -1.09% | max response [12] -4.49% | Potency [13]

NCCO/C=C/[C@H](N)C(=O)O
inactive: Potency [1] | Potency [2] | Potency [3] | Potency [4] | ratio activity, negative = inhibition [5] 0.236% | Potency [6] | activation [14] 7.75% | activation [7] -5.26% | activation [11] 1.28% | max response [12] 2.79%

CC1=CC(=O)NS(=O)(=O)O1
inactive: Potency [1] | Potency [2] | Potency [3] | Potency [4] | ratio activity, negative = inhibition [5] 1.96% | Potency [6] | activation [7] -0.0661% and 0.935% | Potency [8] | Potency [9] | Potency [10] | activation [11] -1.78% and 1.57% | max response [12] -1.04% and -0.299% | Potency [13]

O.O.O.O.O.O.O.O=S(=O)([O-])[O-].[Co+2]
inactive: Potency [1] | Potency [2] | Potency [3] | Potency [4] | ratio activity, negative = inhibition [5] -3.44% | Potency [8] | Potency [9] | activation [11] -0.475% | max response [12] -1.84%

CC(=O)Nc1ccc(NC(=S)NC(=O)c2ccc(C(C)(C)C)cc2)cc1
active: Potency [1] 8.91 µM | Potency [5] 7.94 µM
inactive: Potency [2] | Potency [3] | Potency [4]

CO/N=C(/C(=O)N[C@@H]1C(=O)N2C(C(=O)O)=C(COC(N)=O)CS[C@H]12)c1ccco1
inactive: Potency [1] | Potency [2] | Potency [3] | Potency [4] | ratio activity, negative = inhibition [5] 0.236% | activation [14] 1.84% | activation [7] -0.141% | Potency [8] | Potency [9] | Potency [10] | activation [11] -0.274% | max response [12] -0.921% | Potency [13]
active: Potency [6] 42.2 µM

CCCCO
inactive: Potency [1] | Potency [2] | Potency [3] | Potency [4] | ratio activity, negative = inhibition [5] 1.65% | Potency [6] | activation [14] 0.244% and -1.87% | Potency [8] | Potency [9] | Potency [10] | Potency [15] | activation [11] -0.013% and -0.728% | max response [12] -5.14% and -4.07%

CCCCC(CC)CCC(CC(C)C)OS(=O)(=O)O (centres undefined)
inactive: Potency [1] | Potency [2] | Potency [3] | Potency [4] | ratio activity, negative = inhibition [5] 0%

O=C(O)c1ccc(NC(=O)[C@H](Cc2ccc(O)cc2)NC(=O)c2ccccc2)cc1
inactive: Potency [1] | Potency [2] | Potency [3] | Potency [4] | ratio activity, negative = inhibition [5] 6%

OCc1ccccc1
inactive: Potency [1] | Potency [2] | Potency [3] | Potency [4] | ratio activity, negative = inhibition [5] -1.75% | activation [7] 0.143% | Potency [8] | Potency [9] | Potency [10] | Potency [15] | activation [11] 0.173% | max response [12] 2.92% | Potency [13]

CC1=CCC2CC1C2(C)C (centres undefined)
inactive: Potency [1] | Potency [2] | Potency [3] | Potency [4] | ratio activity, negative = inhibition [5] 2.01% | Potency [6] | activation [14] -1.57% | activation [7] -0.174% | Potency [8] | Potency [9] | Potency [10] | Potency [15] | activation [11] 1.2% | max response [12] -6.44% | Potency [13]

COC(=O)C(CN)c1c[nH]c2ccc(OC)cc12 (centres undefined)
inactive: Potency [1] | Potency [2] | Potency [3] | ratio activity, negative = inhibition [5] 0.76%
